Reference: PubChem BioAssay

experiment: budding yeast growth modifiers under rapamycin – strain BY4716, OD600, 96 h, primary screen (AID 1091); also: test concentration not given here; conditions: S. cerevisiae BY4716 + rapamycin, higher = more signal, called active from +8 up or from −8 down

z-score, inactive:
CCc1cc2c(nc1CC)CCN(CCC(C)=NOC[C@@H](O)COCc1ccco1)C2 -0.935
CCN1C(=O)[C@H]2[C@H]3[C@H](O)[C@H](O)CC(=NOC(C)CN4CCCCc5nc(C)c(C)cc54)[C@@H]3CC[C@H]2C1=O (stereo partly specified) 0.403
COCCOC(=O)N1C(=O)[C@@]2(c3cc(C#CC4(O)CCCCCC4)ccc31)[C@H](c1ccc(OCCO)cc1)N1[C@H](c3ccccc3)[C@H](c3ccccc3)OC(=O)[C@H]1[C@@H]2C(=O)NC[C@H](O)c1ccccc1 6.86
CC1CC/C=C\[C@H]2OC34C=CCN(C(C)C)C(=O)[C@H]3N(CCCO)C(=O)[C@@H]4C2C(=O)O1 (stereo partly specified) -0.24
CCCNC(=O)OC[C@H]1O[C@H](CCON=CC[C@@H]2C=C[C@H](OC(C)=O)[C@@H](COC(C)=O)O2)C=C[C@@H]1Oc1ccc(OC)cc1 0.023
Cc1ccc(S[C@]2(C(=O)O)CC(=O)N(Cc3ccccc3)[C@@H]2c2ccc(CO)cc2I)cc1 1.29
CC(=O)C[C@H](O)[C@@H](NC(=O)OC(C)(C)C)C(C)C 0.0836
COC(=O)C1=CCC(c2cccc(Cl)c2)O1 (stereo unspecified) 4.34
COCCCNC(=O)[C@@]1(CCS(=O)(=O)c2ccccc2)N=C(c2ccc(OCCCO)cc2)O[C@H]1c1ccccc1 -0.757
O=C(NN=C1C[C@@H](O)[C@@H](O)[C@@H]2[C@@H]3C(=O)N(c4cccc(Oc5ccccc5)c4)C(=O)[C@@H]3CC[C@@H]12)OCc1ccccc1 0.281
CCOC(=O)NN=C1C[C@@H](O)[C@@H](O)[C@@H]2[C@@H]3C(=O)N(C[C@@H]4CCCO4)C(=O)[C@@H]3CC[C@@H]12 0.256
COC(=O)c1c(CC[C@@H](CO)NC(=O)N[C@H](Cc2ccccc2)Cn2cc(-c3ccccc3N)nn2)oc(C(C)=O)c1C(=O)OC 0.2
CC(CCN1CCc2nc(-c3ccccc3)c(-c3ccccc3)cc2C1)=NOC(C)CN1CCCCc2nc(C)c(C)cc21 (stereo unspecified) -3.08
CCCNC(=O)[C@@H]1c2ccccc2C(=O)N(Cc2ccccc2Cl)[C@H]1c1ccc(CO)cc1 0.152
COc1ccc(O[C@H]2C=C[C@@H](c3ccccc3)O[C@@H]2COC(=O)CCC(C)=NOCC[C@@H]2C=C[C@H](OC(C)=O)[C@@H](COC(C)=O)O2)cc1 1.62
CC(C)OC(=O)C=C1C[C@@H](c2ccc(C#N)cc2)O[C@@H](c2ccc(C#N)cc2)O1 1.01
CCCC=C(CCC)[C@@H](NC(=O)c1ccc(-c2ccccc2)cc1)c1ccc(C(=O)OC)cc1 1.93
CCCC[C@@H](O)C1=C(C)C[C@H]2C(=O)N(Cc3ccccc3)C(=O)[C@H]2[C@H]1CO 0.0211
COCCNC(=O)OCC1CCCC2(CC(OC(=O)NCCc3ccc(F)cc3)CC(CCC(=O)N[C@@H](C)C(=O)OC)O2)O1 (stereo partly specified) 0.647
C[N+](C)(C)CCCCCCNC(=O)[C@@H]1C[C@@H]2C(=O)N3CCC[C@H]3C(=O)N2[C@@H]1c1cccc(OCCO)c1 -1.06
CC(C)C[C@@H]1NC(=O)[C@H]2C[C@@H](C(=O)O)[C@@H](c3ccc(O)cc3)N2C1=O 1.83
O=C1O[C@@H](c2ccccc2)[C@@H](c2ccccc2)N2[C@@H](c3ccccc3OCCO)[C@]3(C(=O)Nc4ccc(C#CCCO)cc43)[C@@H](C(=O)O)[C@H]12 -0.103
CO[C@H]1COC(=O)[C@H](C)COC(=O)CC=C[C@@H](C)[C@H](OC)COC(=O)CC=C[C@@H]1C -0.147
C=CCC(OC(C)=O)[C@@H]1[C@@H](N(Cc2cc3ccccc3o2)C(=O)Cc2ccc(F)cc2)c2cc(OCCCO)ccc2N1C(=O)Cc1ccc(OC)cc1 (stereo partly specified) -0.624
CO[C@@H]1COC(=O)[C@H](C)NC(=O)[C@@H](C)COC(=O)CCC[C@H]1C -1.14
CC(C)(C)OC(=O)CC[C@]1(C(N)=O)COC(c2ccc(OCCCO)cc2)=N1 0.0262
